The panel holds about 79,000 compounds, 15% with a hit somewhere; the sample as a whole holds those more often. Calls of active or inactive are those of the source. Rule as the data show it: active = growth inhibition above about 70%; inactive = the rest.
Legend:
[1] = NCI Yeast Anticancer Drug Screen. Data for the rad50 strain (AID 155);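 also: 0% = growth of vehicle-only cultures of the same strain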; conditions: S. cerevisiae rad50 strain growth inhibition; at 50.0 µM; active compounds read high
In short: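 Genetically altered yeast (DNA repair pathway); compound treatment; growth inhibition vs vehicle ctrl.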

[2] = NCI Yeast Anticancer Drug Screen. Data for the mec2-1 strain (AID 157); conditions: S. cerevisiae mec2-1 strain, at 50.0 µM, active compounds read high
In short: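 Using mec2-1 yeast: add compound, measure growth, express inhibition versus vehicle-treated cultures.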

[3] = NCI Yeast Anticancer Drug Screen. Data for the sgs1 mgt1 strain (AID 161);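 also: 0% = growth of cultures given vehicle only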; conditions: S. cerevisiae sgs1 mgt1 strain, at 50.0 µM, active compounds read high
In short: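 Growth of a repair-deficient yeast mutant was monitored after compound treatment and expressed as inhibition relative to vehicle-treated cultures.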

[4] = NCI Yeast Anticancer Drug Screen. Data for the cln2 rad14 strain (AID 165);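 also: 0% = growth equal to vehicle treated cultures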; conditions: S. cerevisiae cln2 rad14 strain, at 50.0 µM, active compounds read high
In short: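 Yeast strain cln2 rad14, bearing defects in cell cycle control and DNA repair, serves as the test system; values reflect growth inhibition compared with vehicle.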

[5] = NCI Yeast Anticancer Drug Screen. Data for the bub3 strain (AID 167); conditions: S. cerevisiae bub3 mutant strain, at 50.0 µM, active compounds read high
In short: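 Yeast carrying a defined mutation is treated with each compound, and growth is compared with that of vehicle-exposed cells to give inhibition.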

[6] = NCI Yeast Anticancer Drug Screen. Data for the mlh1 rad18 strain (AID 175); conditions: S. cerevisiae mlh1 rad18 strain growth inhibition; at 50.0 µM; active compounds read high
In short: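 Steps: expose repair-defective yeast to compound; measure growth; express inhibition against vehicle-treated controls.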

Measured: growth inhibition

COC1C(O)CC(OC2C(C)OC(Oc3cc(O)c4c(O)c5c(cc4c3)C[C@@H]([C@H](OC)C(=O)[C@@H](O)[C@@H](C)O)[C@H](OC3CC(OC4CC(OC6CC(C)(O)C(O)C(C)O6)C(O)C(C)O4)C(O)C(C)O3)C5=O)CC2OC(C)=O)OC1C (stereo partly specified)
inactive: [1] -7.9% | [2] -3.45% | [3] -32.9% | [4] 10% | [5] 2.45% | [6] 0.4%

Cc1cccc[n+]1CCC(N)=O
inactive: [1] -6.55% | [2] -26.8% | [3] -1.85% | [4] 5.5% | [5] -15.8% | [6] -6.25%

O=C(O)C#Cc1ccc([N+](=O)[O-])cc1
inactive: [1] 13.6% | [2] -7.6% | [3] 2.35% | [4] -20.2% | [5] -11.9% | [6] 16.5%

C=C1CC23CC[C@H]4[C@@](C)(CCC[C@@]4(C)C(=O)OC4OC(CO)C(O)C(O)C4O)[C@@H]2CC[C@@]1(OC1OC(CO)C(O)C(O)C1OC1OC(CO)C(O)C(O)C1O)C3 (stereo partly specified)
inactive: [1] -6.6% | [2] -38.5% | [3] -38.1% | [4] 25.4% | [5] -39.4% | [6] -16%

CSc1nc2c(ncn2C2OCC(O)C(O)C2O)c(=O)n1C (stereo unspecified)
inactive: [1] 12% | [2] 7.7% | [3] -24.2% | [4] 29.6% | [5] -4.35% | [6] 15.6%

CC(=O)CC(=O)NCc1ccc2c(c1)OCO2
inactive: [1] -17.4% | [2] -9.2% | [3] -16.3% | [4] 3.75% | [5] -15.1% | [6] -11.8%

COC1CC(C)(NC(=O)C(F)(F)F)C2OC(c3ccccc3)OCC2O1 (stereo unspecified)
inactive: [1] -25% | [2] -17.7% | [3] -41.4% | [4] -35% | [5] -3.85% | [6] -9.65%

CCC1CC(O)c2ccccc2O1 (stereo unspecified)
inactive: [1] -7.85% | [2] -4.2% | [3] -5.95% | [4] 8.85% | [5] -0.35% | [6] -1.65%

C1COC2(C1)CCCO2
inactive: [1] 21.6% | [2] -0.5% | [3] -27.2% | [4] 3.5% | [5] 23.2% | [6] -2.95%

C=CCCC(=O)CC(=O)OCC
inactive: [1] -25.1% | [2] -22.7% | [3] -10.7% | [4] 10.3% | [5] -8% | [6] 6.15%

CCOC(=O)C(C(=O)OCC)C(=O)C(C)(C)C
inactive: [1] 25.8% | [2] 0.3% | [3] 0.7% | [4] 11.2% | [5] 30.5% | [6] 18.9%

COc1cc(C(c2cc3c(cc2O)OCO3)n2ccnc2)cc(OC)c1OC (stereo unspecified)
inactive: [1] -15.2% | [2] 1.6% | [3] -13.1% | [4] 8.75% | [5] 2.9% | [6] 13.1%

CC1(C)OC2COC3(CO)OC(C)(C)OC3C2O1 (stereo unspecified)
inactive: [1] -2.2% | [2] 20.6% | [3] 15.4% | [4] -65.5% | [5] 15.2% | [6] 17.4%

Cc1cc(CO)c(O)c(CN(CC(=O)O)CC(=O)O)c1
inactive: [1] 20.2% | [2] -14.9% | [3] 5.9% | [4] -1.4% | [5] 21.6% | [6] -0.7%

NNC(=O)c1ccc[n+](CCc2ccccc2)c1
inactive: [1] -1.25% | [2] -8.55% | [3] -34% | [4] -34% | [5] -30.4% | [6] -5.5%

O=C(O)C(=Cc1ccc([N+](=O)[O-])cc1)C(=O)O
inactive: [1] 11.1% | [2] -21.8% | [3] 5.95% | [4] -7.35% | [5] -0.7% | [6] -11.6%

O=c1[nH]nc(-c2ccccc2)n1-n1cccc1
inactive: [1] -9.25% | [2] -26.1% | [3] -5.95% | [4] -3.6% | [5] -12.3% | [6] -6.25%

CCOP(=O)(OCC)/C(=C/NC(=S)c1cccnc1)C(=O)OC
inactive: [1] -11% | [2] -1% | [3] -13% | [4] -7.75% | [5] 17.6% | [6] -2.2%

CC(C)(CO)C(O)C(=O)NCCO (stereo unspecified)
inactive: [1] 14.8% | [2] -0.15% | [3] 6.05% | [4] 5.15% | [5] 3.3% | [6] -10.4%

COc1ccc(CCNC(=O)CCc2ccccc2CO)cc1OC
inactive: [1] 15.8% | [2] 13.9% | [3] -36.9% | [4] -5.9% | [5] -39.2% | [6] -5.9%

N#Cc1nc(CC(=O)/C=C/c2ccccc2)c(CC(=O)/C=C/c2ccccc2)nc1C#N
inactive: [1] 3.7% | [2] 13.7% | [3] 8.05% | [4] 16.3% | [5] 1.3% | [6] 21.3%

NC(=O)N/N=C\CC(O)(C(F)(F)Cl)C(F)(F)Cl
inactive: [1] -33.9% | [2] -29.2% | [3] -15.6% | [4] -1.5% | [5] 3.2% | [6] -3.1%

C=CCc1ccc(C)c(C)c1O
inactive: [1] 24.4% | [2] 3.55% | [3] 21.8% | [4] 19.1% | [5] 5.55% | [6] 12.8%

CCOC(=O)C(C)(C)OC(C)=O
inactive: [1] 39.2% | [2] 21.4% | [3] 19.6% | [4] 13.8% | [5] 4.2% | [6] 2.15%

Nc1c(S(N)(=O)=O)cc(S(N)(=O)=O)cc1S(N)(=O)=O
inactive: [1] 0.75% | [2] -20.6% | [3] -36% | [4] -24.6% | [5] -29.2% | [6] -16%

CC(=O)OC/C=C(C)/C=C/C=C(C)/C=C/C1=C(C)CCCC1(C)C
inactive: [1] -15.4% | [2] -34% | [3] -20.3% | [4] -2.25% | [5] 12.5% | [6] -55%

CCOc1ccccc1N=Nc1c(C)nn(C(=S)SC)c1OCC
inactive: [1] 22.5% | [2] 18.4% | [3] 26.4% | [4] 30.2% | [5] 14% | [6] 39.2%

O=[N+]([O-])c1cc(Br)ccc1N1CCCC1
inactive: [1] -8.7% | [2] 4.2% | [3] 4.05% | [4] -11.7% | [5] -2.3% | [6] -6.85%

O=C(O)c1cc(=O)[nH]c2ccccc12
inactive: [1] -10.1% | [2] -5.7% | [3] 8% | [4] -0.95% | [5] 1.7% | [6] 14.9%

CCN(CC)CCOc1c(C)cccc1C
inactive: [1] -5.15% | [2] 3.45% | [3] -13.1% | [4] -14.2% | [5] 12.1% | [6] -2%

O=C1/C(=C\c2ccccc2)Cc2cc3c(cc21)OCO3
inactive: [1] 6.1% | [2] 1.85% | [3] -3.55% | [4] -15.9% | [5] 8.95% | [6] -6.45%

Cc1ccc(NCCN)c2c(=O)c3cc(O)ccc3sc12
inactive: [2] 32.3% | [3] 40.4% | [4] 25.1% | [5] 9.65%
active: [1] 86% | [6] 86.7%

CC(=O)O/C(=C\C(=O)[C@H]1CC[C@H]2[C@@H]3CC[C@@H]4C[C@H](OC(C)=O)CC[C@]4(C)[C@H]3C(=O)C[C@]12C)C(F)(F)F
inactive: [1] -16.1% | [2] 23.6% | [3] 5.25% | [4] 18.8% | [5] 8.85% | [6] -13.6%

O=C1Nc2noc(=O)nc2NO1
inactive: [1] 13.1% | [2] 4.8% | [3] -0.35% | [4] -2.5% | [5] -22.4% | [6] -18.5%

CCC(C)(C1CCC(=O)CC1)C1CCC(=O)CC1
inactive: [1] 33.6% | [2] -5.75% | [3] -0.7% | [4] -7% | [5] -0.75% | [6] 7.85%

CS(=O)(=O)OC1C(OC(=O)c2ccccc2)OC(COC(=O)c2ccccc2)C1OC(=O)c1ccccc1 (stereo unspecified)
inactive: [1] 14.8% | [2] -13.6% | [3] 4.9% | [4] -28.7% | [5] 9.7% | [6] -13.8%

CC1CCCCc2nc3c(c(=O)n21)CCCC3 (stereo unspecified)
inactive: [1] 9.3% | [2] -11.8% | [3] 34% | [4] 0.25% | [5] 25.6% | [6] 41%

O/N=C1\CCCC\C1=N/O
inactive: [1] 6.55% | [2] -9.8% | [3] -8.35% | [4] -3.1% | [5] 8.95% | [6] -4.25%

O=C1OC2CC3CC2C1C3C(=O)N1CCCCC1 (stereo unspecified)
inactive: [1] 11.5% | [2] -1.6% | [3] -8.15% | [4] -33% | [5] -9.65% | [6] -5.4%

CCOC(=O)c1nc2c(C)nc(N)nc2[nH]c1=O
inactive: [1] -0.35% | [2] -1.2% | [3] -12% | [4] -32.1% | [5] -5.6% | [6] -3.1%

CCOC(=O)CCC(NC(=O)OCc1ccccc1)C(=O)NC(CCC(=O)OCC)C(=O)NC(CCC(=O)OCC)C(=O)NC(CCC(=O)OCC)C(=O)NC(CCC(=O)OCC)C(=O)NC(CCC(=O)OCC)C(=O)NC(CCC(=O)OCC)C(=O)OCC (stereo unspecified)
inactive: [1] -23.8% | [2] -16.5% | [3] -10.2% | [4] 26.2% | [5] -10.7% | [6] 2.2%

— PubChem BioAssay (NCI)
